Drawing on PubChem BioAssay (NCATS), this text covers Potency, activity change, negative = inhibition and activity, negative = inhibition for 14 compounds.

The structures appear in SMILES notation. Values without a mark were called inactive. Inconclusive results are not listed. The source made the active and inactive calls. Unless noted, calls come from the whole dose curve; as a rule, active = well fitted curve in either direction with a large enough effect (not every such curve was filed as active); inconclusive = small, poorly fitted or top-dose-only effect, or another doubt; inactive = flat fitted curve, though single readings scatter. Some results are limits rather than exact numbers.

The target in assay [1] is Lysosomal acid glucosylceramidase (Homo sapiens) (UniProt P04062). Kind of assay: Glucocerebrosidase-p2 (AID 348; in the data active = potency below about 10 µM; note: potency is the fitted concentration of half-maximal effect). Conditions: purified GBA, blue fluorogenic substrate, 40 min. In a few lines:
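Compounds titrated from 0.6 nM upwards against 0.2 nM enzyme in pH 5.9 citric acid/KH2PO4, taurocholate, tween-20; blue fluorogenic substrate 80 uM, 40 min room temperature, stopped and read Ex 365/Em 440 for AC50.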

The nature of assay [2]: AP1 Signaling Pathway (AID 357).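 Note: ME-180 reporter cells stimulated with EGF at its EC50 level; % is set by controls: 0 for no effect and ±100 for the full control effect.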 Conditions: ME-180 AP-1-bla reporter, EGF-induced, beta-lactamase ratio, 5 h; at 7.69 µM (top of the series) unless noted. In a few lines: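 Modulation of EGF-driven AP-1 transcription was assessed with a beta-lactamase reporter in ME-180 cells. Compound and EC50 EGF were co-incubated 5 hours at 37 °C before 2.5-hour CCF4 loading at room temperature and dual-emission reading.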

Assay [3] can be described thus: NFAT Signaling Pathway (AID 444).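 Note: carbachol stimulus at about its EC50 of 1 µM final; % is set by controls: 0 for no effect and ±100 for the full control effect.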 Conditions: Jurkat NFAT-bla M1, carbachol, beta-lactamase ratio, 5 h; at 7.69 µM (top of the series) unless noted. In a few lines: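 Jurkat cells with NFAT-driven β-lactamase reporter and co-expressed M1 receptor, stimulated with carbachol (final 1 uM, ~EC50), compound titration, 5 h at 37 °C. CCF4 loaded 1 h at RT; 460/530 nm ratio gave %activity and AC50.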

Assay [4] is described as follows: Stat Signaling Pathway (AID 446).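 Note: ME-180 cervical cancer cells given 40 pM IL-6 alongside compound; SIE-controlled beta-lactamase reporter measured as 460/530 nm FRET emission ratio; % is set by controls: 0 for no effect and ±100 for the full control effect.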 Conditions: ME-180 SIE beta-lactamase reporter, IL-6 stimulated, 5 h; at 7.69 µM (top of the series) unless noted. In a few lines: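 ME-180 cells carrying a SIE-driven beta-lactamase reporter are stimulated with 40 pM IL-6 for 5 h at 37C in the presence of compound. The 460/530 nm FRET substrate ratio is read after 2.5 h at RT. Data are normalised to 300 pM IL-6 and to 125 nM JAK inhibitor controls.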

Assay [5] deals with Glucocorticoid receptor (Homo sapiens) (UniProt P04150). Put plainly: GR-GFP Redistribution (AID 450;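 active = compounds whose dose series gives a full or clear partial fitted curve of increased nuclear translocation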; note: potency is the fitted concentration of half-maximal effect). Conditions: U2OS GR-GFP nuclear translocation, laser cytometry, 2 h.
For assay [6] the target is unchanged. Put plainly: GR-EFC Redistribution (AID 451; calls by dose curve; note: potency is the fitted concentration of half-maximal effect). Conditions: CHO-K1 GR-EFC translocation, beta-gal luminescence, 2 h. In a few lines:
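CHO-K1 cells expressing nuclear EA and GR-ED fragments of b-gal; compounds titrated up to 46 uM final, 2 h at 37 C. GR nuclear translocation read as complemented b-gal luminescence after 1 h RT detection.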

Assay [7] has as its target Mitogen-activated protein kinase 10 (Mus musculus) (UniProt Q61831). Put plainly: JNK3 AlphaScreen Assay (AID 530).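 Note: kinase came from lysate of stimulated human HepG2 cells; signal reports phosphorylation of biotinylated GST-cJun 1-79 at Ser73 with 10 µM ATP; % is set by controls: 0 for no effect and ±100 for the full control effect.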 Conditions: JNK3 lysate, c-Jun phosphorylation; series mostly up to 11.4 µM. In a few lines: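 Pre-activated (IL-1β/TNFα) JNK3 in HepG2 lysates phosphorylates biotin-GST-cJun(1-79), 10 uM ATP; anti-phospho-cJun(Ser73) AlphaScreen read at room temperature, pH 7.6 Tris buffer. Compounds pre-incubated 15 min as titrations.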
Background: Alpha assays give light when donor and acceptor beads are brought close together.

Assay [8] concerns the target 3',5'-cyclic-AMP phosphodiesterase 4B (Homo sapiens) (UniProt Q07343). Kind of assay: qHTS Assay for Inhibitors of PDE-IV (AID 607; active = well fitted activation curve with a large enough effect in the main read-out, with a control signal flat, not every such curve was filed as active; note: % of control where 0% means no effect). Conditions: HEK293 ACTOne CNG channel cells, membrane potential fluorescence; series mostly up to 22.9 µM. In a few lines: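 HEK293 ACTOne cells with CNG channel (1000/well), endogenous PDE4; membrane potential dye, compounds up to 22.9 uM final. Fluorescence Ex 535/Em 590; RO 20-1724 (100 uM final) as reference.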
On the technique in general: In qHTS, concentration-response curves come from the screen itself.

For assay [9], the target named is Cytochrome P450 3A4 (Homo sapiens) (UniProt P08684). Put plainly: qHTS Assay for Inhibitors and Substrates of Cytochrome P450 3A4 (AID 884; active = well fitted curve in the direction sought with a large enough effect; an effect the other way counts as inactive or inconclusive; note: nearly all actives have a fitted effect of over 50% in size; note: potency is the fitted concentration of half-maximal effect). Conditions: recombinant CYP3A4, Luciferin-PPXE luminescence; series mostly up to 57.1 µM. In a few lines:
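20 nM human CYP3A4 with 25 uM Luciferin-PPXE (at KM) in 200 mM KPO4, preincubated 10 min with compound; NADPH regeneration started a 60 min RT reaction. Luciferin detected by luminescence, normalized to 57 uM ketoconazole as full inhibition.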

The target of assay [10] is Cytochrome P450 2C9 (Homo sapiens) (UniProt P11712). Kind of assay: qHTS Assay for Inhibitors and Substrates of Cytochrome P450 2C9 (AID 883; active = well fitted curve in the direction sought with a large enough effect; an effect the other way counts as inactive or inconclusive; note: nearly all actives have a fitted effect of over 60% in size; note: potency is the fitted concentration of half-maximal effect). Conditions: recombinant CYP2C9, luciferin-H luminescence, 60 min; series mostly up to 11.4 µM. In a few lines: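 10nM CYP2C9 + 100uM Luciferin-H (=KM), 25mM KPO4; cpd 10 min 37C; NADPH regen, 60 min 37C; stop/detect with P450 Glo-Buffer 20 min; luminescence. Norm. to 57uM sulphaphenazole as full inhibition.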

The target in assay [11] is Cytochrome P450 2D6 (Homo sapiens) (UniProt P10635). Kind of assay: qHTS Assay for Inhibitors and Substrates of Cytochrome P450 2D6 (AID 891; active = well fitted curve in the direction sought with a large enough effect; an effect the other way counts as inactive or inconclusive;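 note: luciferin methyl ether substrate demethylated by CYP2D6 with NADPH regeneration; % is set by controls: 0 for no effect and ±100 for the full control effect; nearly all actives have a fitted effect of over 60% in size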). Conditions: recombinant CYP2D6, luciferin-ME EGE luminescence; series mostly up to 11.4 µM. In a few lines:
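Human CYP2D6 (5 nM) with 30 uM Luciferin-ME EGE (at Km) in 100 mM KPO4, compound preincubated 10 min, then NADPH regeneration system for 60 min at room temperature. Luciferin read by luminescence; normalized to 1.43 uM quinidine.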

The target in assay [12] is Cytochrome P450 2C19 (Homo sapiens) (UniProt P33261). Kind of assay: qHTS Assay for Inhibitors and Substrates of Cytochrome P450 2C19 (AID 899; active = well fitted curve in the direction sought with a large enough effect; an effect the other way counts as inactive or inconclusive; note: nearly all actives have a fitted effect of over 60% in size; note: potency is the fitted concentration of half-maximal effect). Conditions: recombinant CYP2C19, luciferin-H EGE luminescence; series mostly up to 11.4 µM. In a few lines:
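Luminescent read-out of luciferin formed from Luciferin-H EGE (10uM, equal to KM). Enzyme 5nM in 50mM KPO4; compound added, 10 min at 37C, then NADPH regenerating system for 60 min at 37C. Full inhibition defined by 57uM ketoconazole.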

Assay [13] addresses Cytochrome P450 3A4 (Homo sapiens) (UniProt P08684). Put plainly: qHTS Assay for Activators of Cytochrome P450 3A4 (AID 885; active = well fitted curve in the direction sought with a large enough effect; an effect the other way counts as inactive or inconclusive; note: nearly all actives have a fitted effect of over 65% in size). Conditions: recombinant CYP3A4, Luciferin-PPXE luminescence, 60 min; series mostly up to 11.4 µM. In a few lines: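 Human CYP3A4 (20 nM) with Luciferin-PPXE at 25 uM (its KM) in 200 mM KPO4; 10 min compound preincubation, then NADPH regeneration and 60 min reaction at RT. Luciferin read by luminescence; normalized to 57 uM ketoconazole full inhibition.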

Glucocorticoid receptor (Homo sapiens), sequence (P04150 whole entry, looked up): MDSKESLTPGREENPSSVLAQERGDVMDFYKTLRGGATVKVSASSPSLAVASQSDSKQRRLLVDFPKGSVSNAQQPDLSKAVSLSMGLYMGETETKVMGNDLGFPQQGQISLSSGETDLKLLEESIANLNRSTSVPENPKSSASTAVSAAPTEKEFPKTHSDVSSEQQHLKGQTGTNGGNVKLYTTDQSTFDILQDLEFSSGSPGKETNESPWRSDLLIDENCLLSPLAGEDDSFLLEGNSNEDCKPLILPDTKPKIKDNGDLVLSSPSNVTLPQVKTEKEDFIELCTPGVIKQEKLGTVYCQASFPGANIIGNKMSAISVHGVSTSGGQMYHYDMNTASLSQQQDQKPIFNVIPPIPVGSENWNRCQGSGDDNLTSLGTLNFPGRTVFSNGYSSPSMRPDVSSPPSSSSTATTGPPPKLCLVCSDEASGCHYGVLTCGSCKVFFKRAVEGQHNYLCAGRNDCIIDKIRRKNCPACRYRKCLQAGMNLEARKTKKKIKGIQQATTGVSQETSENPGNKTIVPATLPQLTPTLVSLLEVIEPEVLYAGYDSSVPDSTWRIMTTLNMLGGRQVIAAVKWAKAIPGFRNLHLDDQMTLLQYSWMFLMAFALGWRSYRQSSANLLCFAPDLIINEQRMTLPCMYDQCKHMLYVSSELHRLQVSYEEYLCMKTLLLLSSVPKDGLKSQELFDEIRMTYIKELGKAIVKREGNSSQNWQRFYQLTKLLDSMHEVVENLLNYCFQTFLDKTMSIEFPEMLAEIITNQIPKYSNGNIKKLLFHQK
Lysosomal acid glucosylceramidase (Homo sapiens), sequence (P04062 whole entry, looked up): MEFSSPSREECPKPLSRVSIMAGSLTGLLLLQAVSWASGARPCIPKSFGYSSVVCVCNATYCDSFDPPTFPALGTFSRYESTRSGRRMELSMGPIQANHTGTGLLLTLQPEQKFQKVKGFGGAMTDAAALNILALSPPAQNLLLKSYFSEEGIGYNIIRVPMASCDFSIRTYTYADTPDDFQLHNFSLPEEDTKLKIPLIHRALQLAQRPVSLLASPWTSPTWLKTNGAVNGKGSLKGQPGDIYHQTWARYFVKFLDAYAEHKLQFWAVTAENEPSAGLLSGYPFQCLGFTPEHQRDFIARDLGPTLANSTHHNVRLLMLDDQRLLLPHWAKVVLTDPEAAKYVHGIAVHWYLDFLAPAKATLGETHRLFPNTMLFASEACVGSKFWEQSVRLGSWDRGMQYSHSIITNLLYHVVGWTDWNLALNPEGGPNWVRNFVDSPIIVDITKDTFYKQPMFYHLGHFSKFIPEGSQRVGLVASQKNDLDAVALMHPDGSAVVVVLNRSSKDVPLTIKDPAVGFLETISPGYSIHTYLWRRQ
3',5'-cyclic-AMP phosphodiesterase 4B (Homo sapiens), sequence (Q07343 whole entry, looked up): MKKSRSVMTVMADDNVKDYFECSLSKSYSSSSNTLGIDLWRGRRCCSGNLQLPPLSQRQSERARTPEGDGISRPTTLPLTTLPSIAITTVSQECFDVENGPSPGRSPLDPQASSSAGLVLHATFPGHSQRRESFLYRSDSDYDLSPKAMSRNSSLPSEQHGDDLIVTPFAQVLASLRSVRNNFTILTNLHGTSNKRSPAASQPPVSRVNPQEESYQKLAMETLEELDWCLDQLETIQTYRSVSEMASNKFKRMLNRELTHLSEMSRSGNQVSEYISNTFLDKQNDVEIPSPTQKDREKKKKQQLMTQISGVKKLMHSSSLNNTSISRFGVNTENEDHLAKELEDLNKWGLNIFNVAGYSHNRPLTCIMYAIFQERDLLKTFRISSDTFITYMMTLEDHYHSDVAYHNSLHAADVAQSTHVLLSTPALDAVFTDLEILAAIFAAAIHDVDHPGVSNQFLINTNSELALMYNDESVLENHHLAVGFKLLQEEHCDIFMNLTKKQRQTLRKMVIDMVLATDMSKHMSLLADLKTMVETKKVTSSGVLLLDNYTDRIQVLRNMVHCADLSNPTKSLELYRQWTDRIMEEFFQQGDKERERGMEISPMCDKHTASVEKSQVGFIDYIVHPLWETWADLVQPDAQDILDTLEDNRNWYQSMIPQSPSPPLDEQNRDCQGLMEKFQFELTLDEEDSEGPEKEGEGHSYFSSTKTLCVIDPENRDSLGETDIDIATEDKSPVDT
Cytochrome P450 3A4 (Homo sapiens), sequence (P08684 whole entry, looked up): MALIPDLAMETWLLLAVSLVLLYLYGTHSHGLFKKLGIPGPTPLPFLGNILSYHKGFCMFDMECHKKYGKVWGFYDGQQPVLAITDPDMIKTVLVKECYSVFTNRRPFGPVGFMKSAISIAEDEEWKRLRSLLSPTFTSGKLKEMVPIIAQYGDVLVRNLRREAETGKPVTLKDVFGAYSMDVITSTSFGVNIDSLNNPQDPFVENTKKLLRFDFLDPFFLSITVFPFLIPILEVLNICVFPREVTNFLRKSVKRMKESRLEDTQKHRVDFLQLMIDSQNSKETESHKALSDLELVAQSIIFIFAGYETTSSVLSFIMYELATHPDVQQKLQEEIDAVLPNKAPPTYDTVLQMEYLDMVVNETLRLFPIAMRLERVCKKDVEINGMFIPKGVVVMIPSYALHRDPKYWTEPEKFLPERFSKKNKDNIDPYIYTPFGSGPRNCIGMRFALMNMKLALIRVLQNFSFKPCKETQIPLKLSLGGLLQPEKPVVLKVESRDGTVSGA
Cytochrome P450 2C19 (Homo sapiens), sequence (P33261 whole entry, looked up): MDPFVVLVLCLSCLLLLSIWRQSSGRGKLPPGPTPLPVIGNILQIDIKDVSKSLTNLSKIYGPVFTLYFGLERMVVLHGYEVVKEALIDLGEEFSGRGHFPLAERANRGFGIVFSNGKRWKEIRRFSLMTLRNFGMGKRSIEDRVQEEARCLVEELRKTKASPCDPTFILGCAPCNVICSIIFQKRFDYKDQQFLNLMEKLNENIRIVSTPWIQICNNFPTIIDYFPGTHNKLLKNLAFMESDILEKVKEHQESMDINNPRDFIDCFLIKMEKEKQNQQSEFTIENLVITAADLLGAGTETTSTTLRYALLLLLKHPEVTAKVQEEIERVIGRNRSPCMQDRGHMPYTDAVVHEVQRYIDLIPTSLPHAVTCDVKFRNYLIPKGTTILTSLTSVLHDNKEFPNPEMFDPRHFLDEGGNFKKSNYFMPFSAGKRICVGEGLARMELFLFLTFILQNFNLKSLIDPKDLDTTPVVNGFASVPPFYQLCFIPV
Cytochrome P450 2C9 (Homo sapiens), sequence (P11712 whole entry, looked up): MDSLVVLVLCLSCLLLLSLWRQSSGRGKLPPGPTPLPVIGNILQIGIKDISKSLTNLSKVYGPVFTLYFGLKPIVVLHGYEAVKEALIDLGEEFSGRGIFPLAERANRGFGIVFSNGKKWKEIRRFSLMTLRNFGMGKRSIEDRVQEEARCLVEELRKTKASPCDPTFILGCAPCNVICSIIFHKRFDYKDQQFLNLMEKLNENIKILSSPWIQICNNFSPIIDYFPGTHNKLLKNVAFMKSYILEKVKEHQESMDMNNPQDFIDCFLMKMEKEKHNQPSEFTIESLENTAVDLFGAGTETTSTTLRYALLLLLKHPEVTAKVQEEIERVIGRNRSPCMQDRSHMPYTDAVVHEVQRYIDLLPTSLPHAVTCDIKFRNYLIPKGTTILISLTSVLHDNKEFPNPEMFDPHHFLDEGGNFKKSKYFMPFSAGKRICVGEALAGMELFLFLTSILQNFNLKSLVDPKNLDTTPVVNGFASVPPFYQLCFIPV
Cytochrome P450 2D6 (Homo sapiens), sequence (P10635 whole entry, looked up): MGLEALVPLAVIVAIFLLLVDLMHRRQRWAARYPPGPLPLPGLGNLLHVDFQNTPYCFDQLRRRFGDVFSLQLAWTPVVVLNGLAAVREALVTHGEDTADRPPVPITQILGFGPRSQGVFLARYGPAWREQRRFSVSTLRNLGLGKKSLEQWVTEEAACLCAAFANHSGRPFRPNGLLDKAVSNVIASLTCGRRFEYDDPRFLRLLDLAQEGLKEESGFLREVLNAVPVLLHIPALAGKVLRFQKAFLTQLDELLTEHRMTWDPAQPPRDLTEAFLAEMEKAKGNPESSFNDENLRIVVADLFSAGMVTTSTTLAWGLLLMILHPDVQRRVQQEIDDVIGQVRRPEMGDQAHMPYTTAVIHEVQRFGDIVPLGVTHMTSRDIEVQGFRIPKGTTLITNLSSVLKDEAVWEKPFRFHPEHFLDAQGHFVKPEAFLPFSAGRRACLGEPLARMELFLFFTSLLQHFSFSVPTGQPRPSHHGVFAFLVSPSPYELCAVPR

For `O=c1c(-c2ccccc2)nc2cnc(Oc3ccccc3)nc2n1C1CC1`, the results for the Potency in assay [1], in [5] and in [6] were greater than 11.4 µM, greater than 9.22 µM and greater than 46 µM, respectively. Also, the activity change, negative = inhibition in assay [2] is -26.4%; in assay [3] it was 2.32%. In addition, in [4], the activity, negative = inhibition is -5.21%. Also, the Potency entry in assay [7], in [8] and in assay [9] was “inactive” each time.

In the case of `CN(C)Cc1nsc(N(C)C)n1`, the Potency in assay [1] is greater than 11.4 µM; in assay [5] it was greater than 46 µM; in assay [6], greater than 9.22 µM. Further, the activity change, negative = inhibition is 6.96% in assay [2] and 0.0247% in assay [3]. Also, in assay [4], the activity, negative = inhibition is 11.1%. Besides, the Potency entry in assay [7] and in assay [8] was “inactive” in each case.

For `O=C1c2ccccc2C(=O)c2c1ccc(N1C(=O)c3ccccc3C1=O)c2-c1c(N2C(=O)c3ccccc3C2=O)ccc2c1C(=O)c1ccccc1C2=O`, the Potency in assay [1] is greater than 11.4 µM; in [5], greater than 46 µM; in [6] it was greater than 9.22 µM. The activity change, negative = inhibition in assay [2] was -8.78%; in assay [3], -22.9%. Besides, the activity, negative = inhibition in [4] is 12%. For the same compound, the Potency result in assay [7], in [8], in [10], in assay [11] and in [12] was “inactive” in each case.

Take `O=C(O)Cc1c[nH]c2ccc(F)cc12`: the Potency was greater than 11.4 µM in assay [1], greater than 46 µM in [5] and greater than 9.22 µM in [6]. Further, the activity change, negative = inhibition in [2] is 0.0381%; in [3] it was 24.2%. The activity, negative = inhibition in [4] was 5.52%. The Potency result in assay [7] and in assay [8] was “inactive” each time.

For `CSc1nc2cc(S(=O)(=O)N3CCCCC3)ccc2s1`, the Potency was greater than 11.4 µM in [1], greater than 46 µM in [5], greater than 9.22 µM in assay [6] and 1.26 µM (active) in [12]. In addition, the activity change, negative = inhibition in [2] is -19.7%; in [3] it was -0.492%; in assay [9], 50.1% [at 11.4 µM]. Besides, in [4], the activity, negative = inhibition is -6.1%. The Potency result in [7] and in assay [8] was “inactive” in each case.

As for `CC(C)CN(CC#N)CC(C)C`, the Potency is greater than 11.4 µM in assay [1], greater than 46 µM in [5] and greater than 9.22 µM in assay [6]. In addition, the activity change, negative = inhibition in [2] was 6.22%; in assay [3], 12.7%. The activity, negative = inhibition in assay [4] was 5.79%. Moreover, the Potency entry in assay [7] and in assay [8] was “inactive” each time.

Regarding `O=CNc1ncn[nH]1`, the Potency was greater than 11.4 µM in [1], greater than 46 µM in assay [5] and greater than 9.22 µM in [6]. Further, the activity change, negative = inhibition in [2] is -1.52%; in assay [3] it was -0.432%. Further, the activity, negative = inhibition in [4] is 8.03%. The Potency result in assay [7] and in assay [8] was “inactive” each time.

On to `CN1CCC(n2[nH]c(-c3ccccc3)c(Cc3ccccc3)c2=O)CC1`, for which the Potency in assay [1] was greater than 11.4 µM; in assay [5], greater than 46 µM; in [6], greater than 9.22 µM; in assay [9], 3.98 µM (active). The activity change, negative = inhibition was -1.32% in assay [2] and -82.4% (active) in [3]. Further, the activity, negative = inhibition in assay [4] is 11.1%. In addition, the Potency result in assay [7], in [8] and in assay [13] was “inactive” each time.

In the case of `N[C@@H](CSc1nc2ccccn2c1[N+](=O)[O-])C(=O)O`, the Potency is greater than 11.4 µM in assay [1], greater than 46 µM in assay [5] and greater than 9.22 µM in assay [6]. Besides, the activity change, negative = inhibition in assay [2] is -2.33%; in assay [3] it was 9.56%. In addition, the activity, negative = inhibition in assay [4] is -1.41%. Moreover, the Potency entry in assay [7] and in [8] was “inactive” in each case.

As for `O=C1C(=O)c2ccccc2C(O)=C1Cc1ccccc1`, the Potency in assay [1] was greater than 11.4 µM; in assay [5] it was greater than 46 µM; in [6] it was greater than 9.22 µM. For the same compound, the activity change, negative = inhibition is -5.11% in assay [2] and 4.13% in [3]. Also, the activity, negative = inhibition in [4] was -11.8%. The Potency result in assay [7] and in assay [8] was “inactive” in each case.

On to `O=C(O)c1ccc(C(=O)O)c2c(C(=O)O)ccc(C(=O)O)c12`, for which the Potency in assay [1] was greater than 11.4 µM; in [5] it was greater than 46 µM; in assay [6], greater than 9.22 µM. Further, the activity change, negative = inhibition is -5.07% in assay [2] and 5.59% in [3]. Further, the activity, negative = inhibition in assay [4] is -1.89%. The Potency result in assay [7] and in assay [8] was “inactive” each time.

Turning to `CC(C)[C@@H]1O[C@H](/C=C\c2ccccc2)OCC1(C)C`, the Potency was greater than 11.4 µM in assay [1], greater than 46 µM in assay [5] and greater than 9.22 µM in assay [6]. Besides, the results for the activity change, negative = inhibition in assay [2] and in [3] were -2.98% and 26.7%, respectively. Besides, the activity, negative = inhibition in assay [4] is 8.84%. The Potency result in assay [7], in assay [8] and in assay [13] was “inactive” throughout.

`O=S1(=O)CCN(c2ccccc2CC(c2c[nH]c3ccccc23)c2c[nH]c3ccccc23)CC1`: the Potency in assay [1] is greater than 11.4 µM; in assay [5] it was greater than 46 µM; in assay [6], greater than 9.22 µM; in assay [10], 3.16 µM (active); in assay [12], 3.16 µM (active). Besides, the activity change, negative = inhibition was -12.9% in assay [2] and -27.4% in assay [3]. Further, in assay [4], the activity, negative = inhibition was -20.7%. The Potency entry in [7] and in assay [8] was “inactive” in each case.

In the case of `CC(C)[C@](N)(C(=O)O)c1ccccc1`, the Potency in assay [1] is greater than 11.4 µM; in [5], greater than 46 µM; in [6] it was greater than 9.22 µM. In addition, the activity change, negative = inhibition in [2] was -9.87%; in assay [3], 5.98%. For the same compound, the activity, negative = inhibition in assay [4] was 29.8%. In addition, the Potency result in assay [7], in assay [8] and in assay [11] was “inactive” in each case.
